Screens as filed in PubChem.
CYP2C9 act: human CYP2C9 activators, primary screen, biochemical, luminescence | 96,000 compounds, 1.4% hits | AID 1024, 2008 | recombinant CYP2C9, luciferin-H conversion; active compounds read high; factor 1 = untreated enzyme, 0 = blocked | Cytochrome P450 2C9 (Homo sapiens), P11712 | activation factor at 5 µM;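 active = activation factor of 2 or more for CYP2C9 at a 5 µM dose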;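 also: 0 = sulfaphenazole-blocked wells and 1 = vehicle-only wells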
Target sequence (P11712 whole entry, looked up): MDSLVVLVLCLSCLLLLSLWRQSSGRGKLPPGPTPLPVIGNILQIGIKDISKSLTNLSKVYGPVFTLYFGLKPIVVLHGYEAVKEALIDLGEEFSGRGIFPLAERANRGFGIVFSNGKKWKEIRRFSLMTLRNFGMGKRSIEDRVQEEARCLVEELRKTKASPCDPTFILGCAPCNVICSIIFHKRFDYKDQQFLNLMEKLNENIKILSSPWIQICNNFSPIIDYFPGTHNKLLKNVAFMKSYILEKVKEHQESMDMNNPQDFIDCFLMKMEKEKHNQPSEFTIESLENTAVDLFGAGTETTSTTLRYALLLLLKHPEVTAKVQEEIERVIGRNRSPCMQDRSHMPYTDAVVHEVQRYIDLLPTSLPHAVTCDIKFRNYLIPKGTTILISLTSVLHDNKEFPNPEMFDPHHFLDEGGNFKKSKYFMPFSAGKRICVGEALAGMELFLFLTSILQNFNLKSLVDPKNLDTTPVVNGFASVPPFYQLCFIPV
CYP2C9 inhib: blockers of cytochrome P450 2C9 activity – biochemical, luminescence, ADME assay, primary screen; P11712; CYP2C9 Supersomes, luciferin-H conversion; 96,000 compounds, 20% hits; inhibition, % at 5 µM;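 active = blocking of liver enzyme CYP2C9 beyond about 50% at 5 µM, limit read from the data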
CYP2C19 act: human CYP2C19 activators, primary screen, biochemical, luminescence. Cytochrome P450 2C19 (Homo sapiens), P33261. recombinant CYP2C19, luciferin-H EGE luminescence; active compounds read high; 0 = fully inhibited enzyme, 1 = untreated enzyme. activation factor at 5 µM. 96,000 tested, under 10 active. AID 1025, 2008;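 active = activation factor of at least 2 at 5 µM in the primary screen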;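 also: 0 = wells with 2.5 mM tranylcypromine and 1 = vehicle-only wells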
Cav32 inh: Cav3.2 calcium influx blockers – cell-based, Fluo-4 calcium fluorescence, FDSS, MLSMR library, primary screen | B-score at 10 µM | AID 449739, 2010 | Cav3.2-expressing cells; active compounds read low | 100,000 compounds, 4% hits | Voltage-dependent T-type calcium channel subunit alpha-1H (Homo sapiens), O95180;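 active = single-dose well whose peak fluorescence ratio is a statistical outlier from its plate by either plate-standardised score or position-corrected B-score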
CYP2C19 inh: blockers of cytochrome P450 2C19 activity – biochemical, luminescence, ADME assay, primary screen; P33261; CYP2C19 Supersomes, luciferin-H EGE luminescence, 30 min; inhibition, % at 5 µM; 96,000 compounds, 21% hits;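 active = CYP2C19 inhibition above a set limit at 5 µM in the primary screen, cut at about 50% in these data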;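 also: plate controls were negative control wells for no effect and 2.5 mM tranylcypromine positive control for full effect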
The depositor's hits bear a star. In the library only some 27% were active in any assay of this set; here they are far more common.

Screening Brc1cccc(OCCn2ccnc2)c1 returned CYP2C9 act 0.4, CYP2C9 inhib 64*, CYP2C19 act 0.1, Cav32 inh 0.54 and CYP2C19 inh 93*.
For COc1ccc(CCNC(=O)CSc2nnnn2-c2ccccc2)cc1 the results were CYP2C9 act 0.2, CYP2C9 inhib 78*, CYP2C19 act 0.2, Cav32 inh -0.014 and CYP2C19 inh 76*.
For CCn1c(SCC(=O)Nc2cc(C)on2)nc2c(c1=O)SC(C)C2 (configuration not stated) the results were CYP2C9 act 0.4, CYP2C9 inhib 62*, CYP2C19 act 0.8, Cav32 inh 1.7 and CYP2C19 inh 16.
O=C(Nc1cccc2c1CCCC2)C1CCCN(S(=O)(=O)c2cccc3nonc23)C1 (configuration not stated) was read as CYP2C9 act 0.8, CYP2C9 inhib 16, CYP2C19 act 0.9, Cav32 inh 0.28 and CYP2C19 inh 8.
`COc1ccc(-c2nn(C)c(=O)c3ccccc23)cc1NS(C)(=O)=O` gave CYP2C9 act 0.5, CYP2C9 inhib 51*, CYP2C19 act 0.5, Cav32 inh 1.1 and CYP2C19 inh 47.
`Cc1oc(-c2ccc(Cl)cc2)nc1CN1CCCC(C(=O)NCc2ccccn2)C1` (configuration not stated) gave CYP2C9 act 0.8, CYP2C9 inhib 18, CYP2C19 act 0.9, Cav32 inh 0.7 and CYP2C19 inh 15.
Screening O=C(COc1ccc2ccccc2c1CN1CCOCC1)N1CCc2ccccc21 returned CYP2C9 act 0.8, CYP2C9 inhib 24, CYP2C19 act 0.7, Cav32 inh -0.9 and CYP2C19 inh 26.
`COc1ccc(C)cc1S(=O)(=O)N(C)CC(=O)NC1CCCCC1` gave CYP2C9 act 0.9, CYP2C9 inhib 7, CYP2C19 act 0.8, Cav32 inh 0.49 and CYP2C19 inh 22.
For CCOC(=O)c1sc(NC(=O)CSc2nnnn2-c2ccccc2)c(C(=O)OCC)c1C the results were CYP2C9 act 0.5, CYP2C9 inhib 49, CYP2C19 act 0.9, Cav32 inh -0.22 and CYP2C19 inh 10.
`COC(=O)CN1C(=O)[C@@H]2[C@H](C1=O)[C@@H]1CC(C(=O)OC)=C[C@@H](C(=O)OC)[C@@H]3C1=C(C(=O)[C@@]3(C)NC(=O)c1ccccc1)[C@@H]2C` gave Cav32 inh -1.3.
Screening Cc1cc(Br)ccc1NC(=O)CN1C(=O)C2C3CC(c4ccccc4)C(C3)C2C1=O (configuration not stated) returned CYP2C9 act 0.3, CYP2C9 inhib 68*, CYP2C19 act 0.7 and CYP2C19 inh 35.
For COc1ccc(/C=N/Nc2ncc(-c3ccccc3)cn2)c(OC)c1 the results were Cav32 inh -0.7.
Cn1ccnc1SCC(=O)Nc1cccc2ccccc12 was read as CYP2C9 act 1.6, CYP2C9 inhib -61, CYP2C19 act 0, Cav32 inh 0.23 and CYP2C19 inh 97*.
COc1ccc(NC(=O)CCN2C(=O)c3ccccc3S2(=O)=O)cc1 was read as CYP2C9 act 0.8, CYP2C9 inhib 17, CYP2C19 act 1, Cav32 inh 0.088 and CYP2C19 inh 4.
For CSCC[C@H](NC(=O)OC(C)(C)C)C(=O)N1CCC(C(=O)N[C@H](C(=O)O)C(C)C)CC1 the results were CYP2C9 act 1, CYP2C9 inhib -5, CYP2C19 act 1, Cav32 inh 1.1 and CYP2C19 inh -1.
Cn1ccnc1SCC(=O)Nc1ccc2nc(SCC(=O)NC3CC3)sc2c1 was read as CYP2C9 act 0.4, CYP2C9 inhib 62*, CYP2C19 act 0.8, Cav32 inh -0.77 and CYP2C19 inh 19.
`CCOC(=O)c1sc(NC(=O)COC(=O)c2ccco2)nc1C` gave CYP2C9 act 0.8, CYP2C9 inhib 20, CYP2C19 act 1, Cav32 inh 0.12 and CYP2C19 inh -1.
COc1ccc(OC)c(S(=O)(=O)Nc2ccccc2C)c1 was read as CYP2C9 act 0.8, CYP2C9 inhib 23, CYP2C19 act 0.1, Cav32 inh -0.15 and CYP2C19 inh 87*.
For CCOC(=O)c1ccoc1CSCc1ccc(C(=O)OC)o1 the results were CYP2C9 act 0.3, CYP2C9 inhib 72*, CYP2C19 act 0.7, Cav32 inh -1 and CYP2C19 inh 30.
Cn1c(SCC(=O)NCCc2ccccc2)nnc1-c1ccco1 was read as CYP2C9 act 1.1, CYP2C9 inhib -15, CYP2C19 act 1.1, Cav32 inh 0.11 and CYP2C19 inh -7.
Screening Cc1ccc2[nH]c3c(c2c1)CCc1cn[nH]c1-3 returned CYP2C9 act 0.1, CYP2C9 inhib 88*, CYP2C19 act 0.3 and CYP2C19 inh 70*.
O=C(CSc1nn(-c2ccccc2)c(=S)s1)Nn1cnnc1 was read as CYP2C9 act 0, CYP2C9 inhib 98*, CYP2C19 act 0.4, Cav32 inh -0.6 and CYP2C19 inh 64*.
Screening COc1cc(-c2nnn(CC(=O)NC3CCS(=O)(=O)C3)n2)ccc1OCc1ccccc1 (configuration not stated) returned CYP2C9 act 0.3, CYP2C9 inhib 69*, CYP2C19 act 0.5, Cav32 inh 0.64 and CYP2C19 inh 52*.
CC(C)N1C(=O)CCC1C(=O)N1CCCc2ccccc21 (configuration not stated) was read as CYP2C9 act 0.8, CYP2C9 inhib 16, CYP2C19 act 1, Cav32 inh -0.71 and CYP2C19 inh 1.
For O=C(c1cncc(Br)c1)N1CCc2ccccc2C1 the results were CYP2C9 act 0.6, CYP2C9 inhib 41, CYP2C19 act 0.1, Cav32 inh -0.27 and CYP2C19 inh 86*.
`Cc1ccc(-c2nc3cccnc3s2)cc1NS(=O)(=O)c1ccc2c(c1)OCCO2` gave CYP2C9 act 0.3, CYP2C9 inhib 74*, CYP2C19 act 1.1, Cav32 inh 0.031 and CYP2C19 inh -14.
CC1(C)CC(=O)c2cc(C(=O)NCc3ccco3)c(=O)n(-c3ccccc3)c2C1 was read as CYP2C9 act 1.1, CYP2C9 inhib -5, CYP2C19 act 0.9, Cav32 inh 4.1* and CYP2C19 inh 9.
Screening CCOC(=O)CSc1nc(N)c(C(=O)Nc2ccc(N(C)C)cc2)s1 returned CYP2C9 act 0.5, CYP2C9 inhib 47, CYP2C19 act 0.3, Cav32 inh 1.3 and CYP2C19 inh 65*.
For COc1ccc(S(=O)(=O)N2CCC(C(=O)NCc3ccccn3)CC2)cc1C the results were CYP2C9 act 2.3*, CYP2C9 inhib -130, CYP2C19 act 0.8, Cav32 inh -0.37 and CYP2C19 inh 24.
`O=c1c2ccc(Cl)cc2nc(-c2cccc(C(F)(F)F)c2)n1O` gave CYP2C9 act 0.6, CYP2C9 inhib 37, CYP2C19 act 0.9, Cav32 inh -5.9* and CYP2C19 inh 11.
